Out of some 3,400 compounds screened, about 840 (25%) were called active. Roughly 11% stayed inconclusive and do not appear here. The list is a sample of the results. Potency and affinity values are given separately. A number with no mark means an inactive call.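 Rule for the calls: active = fitted half-maximal concentration of signal decrease at or below twice the sample's top tested concentration; inconclusive = flat curve between -70 and -30 percent, or poor fit; inactive = flat within 30 percent, signal rise, or potency above limit.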

74 compounds from PubChem BioAssay AID1259418 (Broad Institute, 2018) can be followed below.

This test can be described thus: inhibitors of Toxoplasma growth in IFN-γ-primed HeLa – cell-based, ME49Luc, luciferase, 72 h, dose response (AID 1259418). The note with it: T. gondii ME49Luc in IFN-y HeLa, hits give low values, -100% = high-dose IFN-γ control wells; at 19.5 µM unless noted.
Turning to `COc1ccc2c(c1)NC1(CCN(C(=O)Cc3ccc(C)cc3)CC1)c1cccn1-2`, the max activity is 5.57% [at 0.35 µM].
As for `CCCCc1ccc(Nc2ncnc3c2cnn3-c2ccc(Cl)cc2)cc1`, the max activity was -18.1% [at 5 µM].
Take `Cc1cccc(-c2nc(CN3CCc4c(sc5c4CCCC5)C3c3ccccc3)c(C)o2)c1` (centres undefined): the max activity was 18.5%.
In the case of `Cc1ccc(CSC2=Nc3ccccc3C3=NC(CC(=O)NCc4cccs4)C(=O)N23)cc1` (centres undefined), the max activity is 21.6% [at 2.6 µM].
`O=C(CCC1N=C2c3ccccc3N=C(SCc3ccc(F)cc3)N2C1=O)NCc1cccs1` (centres undefined): the max activity is 11.9% [at 1.35 µM].
For the compound `O=C(CC1N=C2c3ccccc3N=C(SCc3ccc(Cl)cc3)N2C1=O)NC1CCCCC1` (centres undefined), the max activity is -16.8% [at 0.35 µM].
With `O=C(CCC1N=C2c3ccccc3N=C(SCc3ccc(Cl)cc3)N2C1=O)NCc1ccc2c(c1)OCO2` (centres undefined) the figure was -24.4% [at 0.35 µM]; with `O=C(CCC1N=C2c3ccccc3N=C(SCc3ccccc3F)N2C1=O)NCc1ccc2c(c1)OCO2` (centres undefined), 17.7% [at 0.16 µM].
`Cc1ccc2c(c1)cc(S(=O)(=O)c1ccccc1)c(=O)n2CC(=O)NC1CCCC1`: the max activity is -10.6% [at 0.35 µM].
As to `COc1ccc(CNC(=O)Nc2ccc(-c3nc(-c4ccccc4)co3)cc2)cc1`, the max activity is 134%.
Take `O=C(Cc1ccccc1)N1CCC2(CC1)Nc1cc(F)ccc1-n1cccc12`: the max activity is 8.98% [at 0.68 µM].
Regarding `COc1ccccc1CNC(=O)CCC1N=C2c3ccccc3N=C(SCC#N)N2C1=O` (centres undefined), the max activity was 14.4% [at 1.35 µM].
As for `C=CCNc1ncnc2c1cnn2-c1ccc(Cl)cc1`, the max activity is 134% [at 0.35 µM].
On to `CCOC(=O)CC(=O)Nc1ccc(-c2nc(-c3cc(C)ccc3C)co2)cc1`, for which the max activity was -6.71% [at 0.35 µM].
Take `CCC(C(=O)N1CCC2(CC1)Nc1ccc(C)c(C)c1-n1cccc12)c1ccccc1` (centres undefined): the max activity is 8.62% [at 2.6 µM].
For `CCOC(=O)C1CCN(C(=O)Cn2cccc2-c2nc(-c3ccc(C)cc3)cs2)CC1`, the max activity was 11.7%.
Turning to `CCOC(=O)C1CCCN(C(=O)Cn2cccc2-c2nc(-c3ccc(C)cc3)cs2)C1` (centres undefined), the max activity was -28.8%.
For the compound `Cc1ccc(-c2csc(-c3cccn3CC(=O)N3CCC(N4CCCCC4)CC3)n2)cc1`, the max activity is 6.16% [at 0.16 µM].
Regarding `CCN1CCCC1CNC(=O)Cn1cccc1-c1nc(-c2ccccc2)cs1` (centres undefined), the max activity is -11%.
For the compound `COCCN1CCc2nc(SCc3nc(-c4ccc(OC)c(OC)c4)oc3C)[nH]c(=O)c2C1`, the max activity was 34.3% [at 10 µM].
With `CN1C(=O)CCc2cc(NC(=O)c3cccs3)ccc21`, the max activity was 71.4%.
Regarding `Cc1ccc(C)c(NC(=O)N2CCN(Cc3nc(-c4ccccc4C)oc3C)CC2)c1`, the max activity was 4.41% [at 2.6 µM].
In the case of `COc1cccc(C(=O)Nc2ccc(-c3nc(-c4cc(C)ccc4C)co3)cc2)c1`, the max activity is 7.15% [at 0.16 µM].
For `Cc1nnc(N2C[C@@H](Oc3ncccc3F)[C@@H]3OCCC[C@@H]32)s1`, the max activity was 9.8%.
Consider `COc1cccc(-c2nc3c(s2)CN(S(=O)(=O)c2ccc(C)c(C)c2)CC3)c1`, for which the max activity is -17.2% [at 10 µM].
Turning to `COc1ccc(-c2nc3c(s2)CN(S(=O)(=O)c2ccc(OC)cc2)CC3)cc1`, the max activity was 12.4%.
Regarding `COc1ccc(-c2nc3c(s2)CN(S(=O)(=O)c2ccc(C)cc2)CC3)cc1`, the max activity was 9.64% [at 10 µM].
`COc1ccc(S(=O)(=O)N2CCc3nc(-c4ccc(C)cc4)sc3C2)cc1`: the max activity is -4.65% [at 2.6 µM].
With `Cc1ccc(C)c(-c2coc(-c3ccc(NC(=O)COc4ccc(F)cc4)cc3)n2)c1` the figure was 15.1%.
For `N#Cc1ccc(S(=O)(=O)N2CCC(N3CCOCC3)CC2)cc1`, the max activity is -17.4% [at 0.35 µM].
Turning to `CCc1ccccc1NC(=O)CN1CCC2(CC1)N=C(c1ccc(Cl)cc1)C(=O)N2`, the max activity was 13%.
For `Cc1nc(-c2ccc(F)cc2)sc1-c1ccc(SCc2ccc(C(F)(F)F)cc2)nn1`, the max activity is 6.62% [at 0.68 µM].
For the compound `COc1ccccc1NC(=O)CN1CCC2(CC1)N=C(c1ccc(F)cc1)C(=O)N2`, the max activity is 11.3%.
For the compound `Cc1oc(-c2ccccc2)nc1CN(c1ccccc1)S(=O)(=O)c1cccs1`, the max activity was 8.04% [at 0.68 µM].
Regarding `Cc1ccc(-c2nc(CN(c3ccc(C)cc3)S(=O)(=O)c3cccs3)c(C)o2)cc1`, the max activity was 12.6% [at 0.16 µM].
On to `Cc1ccc(N(Cc2nc(-c3ccc(OC(C)C)cc3)oc2C)S(=O)(=O)c2cccs2)cc1`, for which the max activity is -11.4% [at 0.68 µM].
Under `COc1ccccc1-c1nc(CSc2nc3c(c(=O)[nH]2)CN(Cc2ccc(F)cc2)CC3)c(C)o1` stands 38.6% [at 5 µM].
In the case of `Cc1ccc2c(c1C)-n1cccc1C1(CCN(C(=O)c3cccc(N(C)C)c3)CC1)N2`, the max activity was -17.3% [at 0.35 µM].
On to `COCCC(=O)N1C[C@H](OCc2ccccn2)[C@@H]2COC[C@@H]21`, for which the max activity is 46.2%.
Take `COc1ccc(CCC(=O)N2CCC[C@@H]2C(=O)NCCc2csc(-c3ccccc3)n2)cc1`: the max activity is 15.9% [at 2.6 µM].
For `COCCN1CCc2nc(SCc3nc(-c4ccc(C)cc4)oc3C)[nH]c(=O)c2C1`, the max activity is -13.7% [at 2.6 µM].
Consider `COc1ccc(-c2nc(Cn3nnc(-c4nc(-c5cccc(C(F)(F)F)c5)no4)c3C)c(C)o2)cc1`, for which the max activity was -6.58% [at 5 µM].
Consider `CCOc1ccc(NC(=O)Nc2ccc(-c3nc(-c4cccc(Br)c4)co3)cc2)cc1`, for which the max activity is 4.75% [at 10 µM].
Regarding `COc1cccc(-c2nc3c(s2)CN(S(=O)(=O)c2ccc(F)cc2)CC3)c1`, the max activity is 19.6%.
Consider `COc1ccc(-c2nc(Nc3cc(F)ccc3F)c3ccccc3n2)cc1`, for which the max activity was 38%.
With `COc1ccc(-c2nc3c(s2)CN(S(=O)(=O)c2ccc(CC(C)C)cc2)CC3)cc1` the figure was -5.7% [at 10 µM]; with `CCOC(=O)C1CCC(CNC(=O)Nc2ccc(-c3nc(-c4cc(C)ccc4C)co3)cc2)CC1` (centres undefined), 10.8% [at 0.16 µM].
Regarding `Cc1cc(C2CCCN2C(=O)Cn2nc(C(F)(F)F)cc2C)on1` (centres undefined), the max activity is 9.62% [at 0.16 µM].
Regarding `Cc1ccc(-c2coc(-c3ccc(NC(=O)NC4CCCC4)cc3)n2)c(C)c1`, the max activity was 13.7%.
As for `Cc1nc(OCC(=O)Nc2ccccc2F)c2ccccc2n1`, the max activity was 19.1% [at 0.16 µM].
With `COCCN1CCc2nc(SCc3nc(-c4cccc(C)c4)oc3C)[nH]c(=O)c2C1` the figure was 12% [at 0.16 µM].
For `Cc1ccc(C)c(NC(=O)CN2CCC3(CC2)N=C(c2cccc(F)c2)C(=O)N3)c1`, the max activity was -32.1%.
With `CCN1CCn2c(-c3cccc(F)c3)cnc2C12CCN(c1ncccn1)CC2` the figure was 40.4%; with `COc1ccc(-c2nc(NC(C)c3ccccc3)c3ccccc3n2)cc1` (centres undefined), 18.4% [at 5 µM].
With `COc1ccc(C(=O)N2CCC3(CC2)Nc2ccc(C)c(C)c2-n2cccc23)c(OC)c1` the figure was -29.7% [at 0.16 µM]; with `Cc1ccc(C)c(-c2coc(-c3ccc(NC(=O)c4ccc(Br)o4)cc3)n2)c1`, 9.77% [at 10 µM]; with `O=C(NCc1ccc(F)cc1F)c1cc(-c2cnc(N3CCCC3)nc2)cn1CC1CC1`, -11.3% [at 0.038 µM].
For the compound `COCCN1CCc2c(cnc(-c3cccnc3)c2C(=O)O)C1`, the max activity is 17.7% [at 2.6 µM].
Consider `COc1ncccc1NC(=O)c1cc(-c2cnc(N3CCCC3)nc2)cn1CC1CC1`, for which the max activity is 6%.
With `CN1C(=O)CCc2cc(NC(=O)c3cccnc3)ccc21` the figure was -16.3% [at 0.16 µM]; with `COC(=O)[C@@H]1C[C@@H](N(C)C)CN1S(=O)(=O)c1c(C)ccc2nsnc12`, 25.5%.
Regarding `Cc1ccc(-c2coc(-c3ccc(NC(=O)COc4ccc(F)cc4)cc3)n2)cc1`, the max activity was -52.1% [at 0.68 µM].
Under `O=C(NCc1ccc(F)cc1)Nc1ccc(-c2nc(-c3ccccc3)co2)cc1` stands 16.3% [at 1.35 µM].
With `COc1ccc(C(=O)N2CCC(C(=O)NCCc3csc(-c4ccccc4)n3)CC2)cc1` the figure was 12.2% [at 0.16 µM].
With `COc1cccc(C(=O)N2CCC(C(=O)NCCc3csc(-c4ccccc4)n3)CC2)c1`, the max activity is -23.1%.
As to `CCOC(=O)C1CCN(C(=O)c2ccc(-c3csc(C4CC4)n3)cc2)CC1`, the max activity is 40.1%.
Under `COc1ccc(-c2nc(N3CCN(c4cccc(C)c4)C(C)C3)c3ccccc3n2)cc1` (centres undefined) stands 60.7%; under `Cc1ccc(-c2nc(Cn3nnc(-c4nc(-c5ccc(C(F)(F)F)cc5)no4)c3C)c(C)o2)cc1`, 11.8% [at 0.35 µM].
With `CCc1nc(OCC(=O)Nc2ccccc2C)c2ccccc2n1`, the max activity was 13% [at 0.16 µM].
Consider `O=C(CCC1N=C2c3ccccc3N=C(SCc3ccccc3Cl)N2C1=O)NCc1ccco1` (centres undefined), for which the max activity is 35.4% [at 10 µM].
Under `CCOC(=O)c1ccc(NC(=O)Nc2ccc(-c3nc(-c4ccc(C)cc4C)co3)cc2)cc1` stands 15.1% [at 0.16 µM].
As to `CCOc1ccc(NC(=O)Nc2ccc(-c3nc(-c4ccccc4)co3)cc2)cc1`, the max activity is 55.1%.
Regarding `COc1ccc2c(c1)NC1(CCN(C(=O)c3ccc(Br)o3)CC1)c1cccn1-2`, the max activity is 8.21% [at 0.35 µM].
As to `CC(C)(C)NC1=NCCNC12CCN(S(=O)(=O)c1ccc3c(c1)CCCC3)CC2`, the max activity is -19.2% [at 0.35 µM].
